# Measured values published in ChEMBL document CHEMBL1857833, “Screening and optimization of specific chemical series against human African Trypanosomiasis (HAT)”.
# About 390 (8.9%) of roughly 4,400 compounds showed an effect of 50% or more. The sample holds strong results, similar compounds and a random draw of the others, so the mix is not that of the screen.
# Tested on: Trypanosoma brucei
# Assay: DNDI: Inhibition of Human African Trypanosomiasis, SBRI 427, in vitro at 2 ug.mL-1
# Assay type: functional
row,Structure (SMILES),% inhibition
1,COCC(C)NCc1coc(-c2ccccc2Cl)n1 (stereo unspecified),-6%
2,CCOc1cccc(-c2nc(CN3CCCN(C)CC3)co2)c1,2%
3,CC1CC(C)CN(Cc2coc(-c3cccs3)n2)C1 (stereo unspecified),2%
4,CCN(CC)CCCNCc1coc(-c2ccc(F)cc2)n1,-8%
5,Cc1ccc(Oc2ccc(/C(=N/O)Nc3ccccc3)cn2)c(C)c1,22%
6,CCC(CC)N/C(=N\O)c1ccc(Oc2cc(C)cc(C)c2)nc1,94%
7,CCC(C)(C)N/C(=N\O)c1cccnc1OCC(C)(C)C,11%
8,CCOc1ccccc1CN/C(=N\O)c1cccnc1Oc1ccccc1SC,100%
9,O/N=C(/c1ccc(Oc2cc(Cl)ccc2Cl)nc1)N1CCSCC1,-11%
10,Cc1cccc(Oc2ccc(/C(=N/O)NC3CCC(C)CC3)cn2)c1 (stereo unspecified),59%
11,CSc1ccc(Oc2ccc(/C(=N/O)NCc3ccccc3C)cn2)cc1,-7%
12,CC1CCCC(NCc2coc(-c3cccc4ccccc34)n2)C1C (stereo unspecified),71%
13,C[C@@H]1C(NCc2coc(-c3cccs3)n2)C[C@H]2C[C@@H]1C2(C)C (stereo partly specified),62%
14,O/N=C(/c1cccnc1OCc1cccc(F)c1)N1CCCc2ccccc21,-2%
15,Cc1ccccc1NCc1coc(-c2ccco2)n1,-2%
16,CC1CCC(N/C(=N\O)c2cccnc2Oc2ccc(-n3cncn3)cc2)CC1 (stereo unspecified),98%
17,CN(Cc1coc(-c2ccccc2F)n1)Cc1cccc2ccccc12,-49%
18,Oc1ccc(-c2nc(CNC3CCCCCC3)co2)cc1,16%
19,CC1(C)[C@H]2CC[C@@H](CNCc3coc(-c4ccccc4Cl)n3)[C@@H]1C2,35%
20,COc1ccc(Oc2nc(C)ccc2/C(=N/O)N(C)c2ccccc2)cc1,-6%
21,C=CCN(C)Cc1coc(-c2cccc(OC)c2)n1,27%
22,Cc1cc(C)cc(Oc2ccc(/C(=N/O)NCC3CC3)cn2)c1,99%
23,COc1ccc(Oc2ncccc2/C(=N/O)Nc2ccccc2)cc1,-9%

row,Structure (SMILES),% inhibition
1,C[C@@H]1C(NCc2coc(-c3cccc(F)c3)n2)C[C@H]2C[C@@H]1C2(C)C (stereo partly specified),90%
2,Cc1cc(C)cc(Oc2ccc(/C(=N/O)N3CCN(c4ccccc4)CC3)cn2)c1,9%
3,Cc1cn(Cc2coc(-c3cccc(F)c3)n2)c(C)n1,5%
4,Cc1cc(C)cc(Oc2ccc(/C(=N/O)NCC3CCCO3)cn2)c1 (stereo unspecified),-3%
5,Cc1ccc(Oc2nc(C)ccc2/C(=N/O)NCC2CC2)cc1,74%
6,CSc1ccccc1Oc1ncccc1/C(=N/O)NCc1cccs1,28%
7,Clc1ccccc1-c1nc(CNCc2ccco2)co1,-7%
8,Cc1cc(NCc2coc(-c3ccc(Cl)cc3Cl)n2)n(-c2ccccc2)n1,-4%
9,C[C@H]1C(NCc2coc(-c3cccc(F)c3)n2)C[C@@H]2C[C@H]1C2(C)C (stereo partly specified),99%
10,CSc1ccc(Oc2nc(C)ccc2/C(=N/O)NCC2CC2)cc1C,14%
11,Cc1ccc(/C(=N/O)NC2CC(C)CC(C)(C)C2)c(Oc2ccc(Cl)cc2-c2ccno2)n1 (stereo unspecified),16%
12,CCCC1=NCCN1Cc1coc(-c2cccc(OCC)c2)n1,2%
13,COc1ccc(-c2nc(CNC34C[C@H]5C[C@@H](C3)C[C@@H](C4)C5)co2)cc1,3%
14,Cc1ccc(Oc2nc(C)ccc2/C(=N/O)NCc2cccs2)cc1,16%
15,CN(Cc1ccccc1)Cc1coc(-c2cccc3ccccc23)n1,-2%
16,Fc1cccc(-c2nc(CNCc3cccnc3)co2)c1,17%
17,Cc1ccccc1CN/C(=N\O)c1cccnc1OCC(C)C,11%
18,Oc1ccc(-c2nc(CNC34C[C@H]5C[C@@H](C3)C[C@@H](C4)C5)co2)cc1,23%
19,Cc1ccc(/C(=N/O)N(C)c2ccccc2)c(OCc2ccccc2F)n1,-4%
20,CC(C)N/C(=N\O)c1cccnc1OCC(C)(C)C,100%
21,Cc1ccc([C@@H](C)NCc2coc(-c3ccc(O)cc3)n2)cc1,46%
22,O/N=C(\NCc1cccnc1)c1cccnc1Oc1ccccc1,8%
23,C=CCN(CC=C)Cc1coc(-c2cccs2)n1,-3%

row,Structure (SMILES),% inhibition
1,CSc1ccc(Oc2nc(C)ccc2/C(=N/O)NCCN(C)C)cc1C,-3%
2,Cc1ccc(C(C)C)c(Oc2cc(/C(=N/O)N3C(C)CCC3C)ccn2)c1 (stereo unspecified),8%
3,Brc1ccc(-c2nc(CNCCN3CCCCC3)co2)cc1,43%
4,CC(=O)c1ccc(N2CCN(Cc3coc(-c4ccc(F)cc4)n3)CC2)cc1,-5%
5,COCC(C)N/C(=N\O)c1ccnc(Oc2cccc(F)c2)c1 (stereo unspecified),8%
6,N#CCCN(Cc1coc(-c2ccc(Cl)cc2Cl)n1)CC1CCCO1 (stereo unspecified),9%
7,Cc1ccc(/C(=N/O)N2CCCC2)c(Oc2ccc3ccccc3c2)n1,25%
8,CCOc1cccc(-c2nc(CN3CCN(c4cc(C)nc5ccccc45)CC3)co2)c1,11%
9,O/N=C(/c1cccnc1Oc1cccc(C(F)(F)F)c1)N1CCN(C2CCCC2)CC1,85%
10,O/N=C(\NCc1cccs1)c1ccc(Oc2cccc3c2CCCC3)nc1,4%
11,Fc1ccc(-c2nc(CN3CCN(c4ccc(F)cc4)CC3)co2)cc1,52%
12,Cc1ccc(Oc2nc(C)ccc2/C(=N/O)NC2CCCC2)c(C)c1,25%
13,Cc1ccc(/C(=N/O)NC2CCC2)c(Oc2ccc(Cl)cc2)n1,-9%
14,N/C(=N\O)c1cccnc1Oc1ccc(F)c(Cl)c1,10%
15,COC(=O)C1CCN(/C(=N\O)c2cccnc2OCc2ccccc2)CC1,61%
16,COc1ccc(Oc2ncccc2/C(=N/O)NC(C)C)cc1,4%
17,CCc1ccc(Oc2ncccc2/C(N)=N/O)cc1,1%
18,COc1ccc(Oc2ncccc2/C(=N/O)NC2CCCC2)cc1,99%
19,Oc1ccc(-c2nc(CN3CCc4ccccc4C3)co2)cc1,8%
20,COCC(C)N/C(=N\O)c1ccc(C)nc1OCc1ccccc1C (stereo unspecified),8%
21,Cc1ccc(C)c(N2CCN(Cc3coc(-c4ccc(F)cc4)n3)CC2)c1,-12%
22,Cc1cn(Cc2coc(-c3ccc(Cl)cc3Cl)n2)cn1,2%
23,CN(/C(=N\O)c1ccc(Oc2ccc3oc4ccccc4c3c2)nc1)C1CCCCC1,22%

row,Structure (SMILES),% inhibition
1,CCC(CC)N/C(=N\O)c1ccc(C)nc1Oc1ccc(SC)cc1,99%
2,Cc1ccc(/C(=N/O)NC2CCCC2)c(Oc2ccc3oc4ccccc4c3c2)n1,99%
3,Cc1ccc(-c2nc(CNC34C[C@H]5C[C@@H](C3)C[C@@H](C4)C5)co2)cc1,90%
4,CC(C)COc1ncccc1/C(=N/O)NCC(C)(C)C,95%
5,Cc1cccc(Oc2ccc(/C(=N/O)NCc3cccnc3)cn2)c1,12%
6,CCOc1ccccc1-c1nc(CNCc2ccc(C)o2)co1,18%
7,CCCc1nccn1Cc1coc(-c2cccc(F)c2)n1,5%
8,Cc1ccc(/C(=N/O)N2CC(C)CC(C)C2)c(Oc2ccc3oc4ccccc4c3c2)n1 (stereo unspecified),11%
9,CC(C)(C)c1ccc(CNCc2coc(-c3ccc(O)cc3)n2)cc1,36%
10,Cc1ccc(-c2nc(CN3CCC(N4CCCC4)CC3)co2)cc1,60%
11,N/C(=N\O)c1ccc(Oc2cc(Cl)ccc2Cl)nc1,10%
12,c1ccc2c(-c3nc(CNCc4ccncc4)co3)cccc2c1,6%
13,Cc1cccc(CNCc2coc(-c3ccccc3Br)n2)c1,-1%
14,Cc1ccc(/C(=N/O)NCCN2CCOCC2)c(OCc2ccccn2)n1,4%
15,Cc1ccc(/C(=N/O)NCC(C)C)c(Oc2cccc(C(C)C)c2)n1,3%
16,CCOc1ccc(-c2nc(CN(C)c3ccccc3)co2)cc1,-8%
17,FC(F)(F)c1ccc(-c2nc(CN3CCC4(CC3)OCCO4)co2)cc1,-8%
18,C=CCN1CCN(/C(=N\O)c2ccc(C)nc2OCc2cccc(F)c2)CC1,3%
19,CCOc1ccccc1-c1nc(CN2CCC3(CC2)OCCO3)co1,1%
20,Cc1cc(C)cc(Oc2ccc(/C(=N/O)NC3CC(C)CC(C)(C)C3)cn2)c1 (stereo unspecified),14%
21,COc1cccc(N2CCN(Cc3coc(-c4ccc(Cl)cc4Cl)n3)CC2)c1,10%
22,CCN(Cc1coc(-c2cccc(OC)c2)n1)c1cccc2ccccc12,11%
23,COc1ccc(CN/C(=N\O)c2cccnc2Oc2ccc3c(c2)CCCC3)cc1,8%

row,Structure (SMILES),% inhibition
1,Cc1ccc(/C(=N/O)NC2CCC2)c(Oc2ccc3ccccc3c2)n1,7%
2,CCOc1ccccc1Oc1ncccc1/C(=N/O)NCCOC,13%
3,C#CCNCc1coc(-c2cccc(C)c2)n1,24%
4,c1ccc(-c2nccn2Cc2coc(-c3cccc4ccccc34)n2)cc1,-1%
5,Cc1ccc(/C(=N/O)NC2CC2)c(Oc2ccc(Cl)cc2)n1,9%
6,COc1ccc(Oc2ncccc2/C(=N/O)NCC(C)C)cc1,-7%
7,COCCN/C(=N\O)c1ccnc(Oc2ccc(SC)cc2)c1,-13%
8,COc1cc(-c2nc(CN3CCN(Cc4ccc5c(c4)OCO5)CC3)co2)cc(OC)c1OC,-1%
9,Cc1ccc(/C(=N/O)N2CCN(C)CC2)c(Oc2cc(Cl)ccc2Cl)n1,5%
10,CN(/C(=N\O)c1ccnc(Oc2ccc(F)c(Cl)c2)c1)C1CCCCC1,94%
11,COCCN/C(=N\O)c1ccnc(Oc2cccc(C(C)C)c2)c1,4%
12,COc1cc(C)ccc1Oc1nc(C)ccc1/C(=N/O)NCc1c(F)cccc1F,95%
13,CCOc1ccc(-c2nc(CN(C)CC#N)co2)cc1,4%
14,Cc1ccc(CN/C(=N\O)c2cccnc2Oc2cc(Cl)ccc2Cl)o1,100%
15,CC(C)c1cccc(Oc2cc(/C(=N/O)NC3CCc4ccccc43)ccn2)c1 (stereo unspecified),4%
16,O/N=C(\NCC1CCCCC1)c1ccnc(Oc2ccc(F)c(Cl)c2)c1,5%
17,O/N=C(/c1ccc(Oc2cccc3c2CCCC3)nc1)N1CCOCC1,15%
18,C=CCc1ccc(Oc2ncccc2/C(N)=N/O)c(OC)c1,18%
19,O/N=C(/c1cccnc1Oc1ccccc1Cl)N1CCN(C2CCCC2)CC1,-2%
